Assay outcomes as filed in PubChem.
In the library only some 5.4% were active in any assay of this set; here they are far more common.
CSC inhib = blocks cancer stem cells; cancer stem cell-like cells viability, luminescence; inhibition, % at 7.5 µM; 300,000 compounds, 1.1% hits; in the data active = inhibition above about 75%; inconclusive = no clear call, values can overlap the other calls; tested in HMLE shEcad cells
ALR inh = blocks human ALR sulfhydryl oxidase activity. inhibition, % (test concentration not listed). P55789. purified ALR, DTT oxidation, H2O2 HRP-luminol luminescence. 290,000 compounds, 3.8% hits. AID 485317;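 active = mean replicate inhibition above about 79%, with every replicate also reaching it, limit read from the data; inconclusive = only one of the two criteria met; inactive = mean below limit and not every replicate reaching it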
PP5 inh = inhibitors of human protein phosphatase 5 (PP5) | P53041 | purified PP5c, OMFP substrate fluorescence | inhibition, % at 6.7 µM | 320,000 compounds, 0.18% hits;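 active = inhibition above the campaign's mean inhibition across all tested compounds plus 3 SD, cut at about 9.5% in these data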;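 also: 0% = DMSO only and 100% = 100 µM cantharidin control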
Target sequence (P53041 whole entry, looked up): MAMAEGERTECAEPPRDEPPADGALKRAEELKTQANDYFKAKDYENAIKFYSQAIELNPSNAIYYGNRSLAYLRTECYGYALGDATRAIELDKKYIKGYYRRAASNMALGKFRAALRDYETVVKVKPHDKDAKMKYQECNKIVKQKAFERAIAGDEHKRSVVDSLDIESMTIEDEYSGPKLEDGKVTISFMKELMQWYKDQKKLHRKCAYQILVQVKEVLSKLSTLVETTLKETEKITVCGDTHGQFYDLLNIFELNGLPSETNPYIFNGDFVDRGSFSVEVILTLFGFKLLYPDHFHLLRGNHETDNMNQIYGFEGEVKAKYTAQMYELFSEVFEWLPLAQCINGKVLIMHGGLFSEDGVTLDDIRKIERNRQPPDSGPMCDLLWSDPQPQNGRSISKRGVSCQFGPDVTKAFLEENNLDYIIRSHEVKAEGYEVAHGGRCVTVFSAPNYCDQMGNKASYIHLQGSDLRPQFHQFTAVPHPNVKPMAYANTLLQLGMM
PP1 counter = counter-screen for PP5 inhibitors: inhibitors of human PP1-alpha | P62136 | 320,000 compounds, 0.9% hits | purified PP1alpha, OMFP fluorescence | inhibition, % at 6.7 µM | AID 2235;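 active = inhibition above the mean inhibition of all tested compounds plus 3 SD, computed separately for each screening campaign, cut at about 15% in these data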
Calb FLC = C. albicans growth modulation with fluconazole; growth inhibition, % (test concentration not listed); AID 1979; C. albicans CaCi-2 (fluconazole-resistant clinical isolate) + fluconazole, Alamar Blue growth, 48 h; 300,000 compounds, 0.57% hits;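 active = growth inhibition above about 58% in most replicates, limit read from the data, passing the limit was not always enough; inconclusive = exactly half the replicates above a set limit; inactive = most replicates below a set limit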;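 also: all wells also contain fluconazole at 8 µg/ml as a sub-toxic cotreatment; 0% = median of DMSO wells and 100% = median of geldanamycin control wells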
Numbers without * were called inactive; ? = inconclusive; / = not tested or not shown; + = active, no number.

SMILES	CSC inhib	ALR inh	PP5 inh	PP1 counter	Calb FLC
COc1cccc(-c2nc(CS(=O)CC(=O)NCc3ccccc3)c(C)o2)c1 (stereo not drawn)	-8	100*	-1	0	2
Cc1ccc(C)c(NC(=S)Nc2ncccc2C)c1	-9	79*	4	2	-57
c1ccc(COc2ccccc2CNC23CC4CC(CC(C4)C2)C3)cc1	41	-12	2	-6	95*
O=C(Oc1c(CN2CCOCC2)cc(Cl)c2cccnc12)c1ccccc1	12	-16	-1	5	118*
CCc1c(C)nc2cc(-c3cc(OC)cc(OC)c3)nn2c1N1CCCC1	83*	-10	4	-2	5
CCn1c(-c2nn(C)c(C)c2Cl)n[nH]c1=S	-4	/	1	3	-8
COc1ccc(/C=N/N=C2/NC(=O)C(CC(=O)NC(N)=O)S2)cc1 (stereo not drawn)	-8	-5	1	4	-10
O=C1CC2(CCCCCC2)Oc2ccc(Cl)cc21	-2	-4	5	1	-15
CC(C)C1Cc2c(sc3[nH]c(=S)n(Cc4ccccc4)c(=O)c23)CO1 (stereo not drawn)	139*	2	2	-4	5
c1ccc(-c2ncc(-c3ccn[nH]3)s2)cc1	3	4	0	16*	?
O=C(N/N=C/c1ccncc1)c1ccc(NC(=O)c2ccc(Cl)cc2)cc1	2	-3	1	30*	-1
Cc1ccc(S(=O)(=O)NN2C(=O)/C(=C/c3cccn3C)SC2=S)cc1	-4	97*	0	2	/
CCOC(=O)c1cnc2cc(-c3ccc(C(C)(C)C)cc3)nn2c1N	/	40	0	-1	1
COc1ccc(OC)c(NC(=O)CCN2CCN(Cc3ccccc3)CC2)c1	-6	-52	0	-5	-29
Cc1nnc(SCc2nnc(-c3cccs3)o2)n1C	/	12	1	5	12
CCOC(=O)c1csc(NC(=O)c2cc(OC)c(OC)c(OC)c2)n1	1	-14	2	1	/
COc1ccc(-c2csc(N=C(N)N)n2)cc1	6	98*	-1	4	6
CCC(=O)Nc1ccc(C(=O)CSc2nnc(-c3ccc(NS(=O)(=O)CC)cc3)o2)cc1OC	-12	-2	0	17*	-1
O=C(N/N=C/c1cc([N+](=O)[O-])ccc1O)C(O)(c1ccccc1)c1ccccc1	18	1	0	11	98*
COc1cc(/C=N/N2CCOCC2)ccc1OC(=O)c1ccco1	1	34	2	1	-5
COCCN=c1scc(-c2ccco2)n1/N=C/c1ccc(O)c(O)c1O	1	99*	-1	4	/
Cc1ccc2nc(-c3ccc(O)cc3)c(Nc3ccc4c(c3)OCCO4)n2c1	12	12	1	4	0
O=S(=O)(Nc1ccc(N2CCOCC2)cc1)c1ccc(F)cc1F	-6	20	-1	-1	21
Cc1cc(C)n2nc(SCC(=O)Nc3ccc(O)cc3)nc2n1	/	99*	-2	0	?
S=c1nc(-c2ccccc2)c(-c2ccccc2)n[nH]1	-14	86*	1	-4	5
SMILES	CSC inhib	ALR inh	PP5 inh	PP1 counter	Calb FLC
O=C(COC(=O)c1c2c(nc3ccccc13)CCCC2)Nc1ccc2c(c1)OCO2	13	-8	4	2	10
O=C(O)c1ccccc1Nc1ccccc1	-5	99*	2	1	/
Cc1cccc(NS(=O)(=O)c2nnc(NC(=O)c3ccccc3F)s2)c1	1	69	0	-1	-3
Cc1ccc2nc(C)cc(C(=O)N/N=C/c3ccncc3)c2c1	-5	2	1	-6	2
COc1ccc(C(CC(=O)NCc2ccccc2)Sc2n[nH]c(-c3ccccc3)n2)cc1 (stereo not drawn)	/	-5	1	1	-32
O=[N+]([O-])c1cccc(C(=Nc2ccc(Cl)cc2)NO)c1	-5	85*	4	-2	16
Cc1ccc(-c2nc(CSCC(=O)N3CCN(c4ccccn4)CC3)c(C)o2)cc1	-16	99*	-2	-1	2
COC(=O)C1=C(C)N(Cc2ccccc2)C(=NCCc2c[nH]c3ccccc23)N[C@H]1c1cccc(F)c1	123*	-4	/	/	/
N#CC1=C(N)Oc2n[nH]c(-c3ccc(F)cc3)c2C1c1cccnc1 (stereo not drawn)	/	/	/	/	9
CCC(NC(=O)c1[nH]c(C)c(C(C)=O)c1C)c1ccc(Br)cc1 (stereo not drawn)	-1	2	4	1	-4
CCN(CC)c1ccc(/C=N/N2CCOCC2)cc1	-6	99*	-1	-1	-11
C=CCN1C(=O)CSc2ccc(C(=O)NC3CCCCC3)cc21	-6	3	0	-4	2
Cc1ccc(N=Nc2ccc(O)cc2)c(Br)c1	87*	92*	6	3	-10
Nc1ccc2nc(CCc3ccccc3)[nH]c2c1	-5	99*	-1	1	-18
Cc1cc(C)c2nc(NNC(=O)c3cc(-c4cccs4)nc4ccccc34)sc2c1	97*	3	3	6	82*
O=C(c1c[nH]c2ccccc2c1=O)N1CCCCCC1	-1	-5	0	-6	2
Cc1ccc(Nc2c(-c3ccccc3O)nc3cnccn23)cc1	-7	99*	4	4	-49
COc1cccc(/C=C/C(=C2/C(=O)N(c3ccccc3)N=C2C)c2ccccc2)c1OC	50	-7	0	-4	5
Oc1ccc(-n2cccc2/C=N/n2cnnc2)cc1	-8	0	1	-4	1
O=C(/C=C/c1ccco1)Nc1cccc(C(=O)Nc2ccccc2C(=O)O)c1	-7	95*	2	1	-1
O=C(O)c1ccc(N/N=C2/CCSc3ccc(F)cc32)cc1	-1	98*	3	1	-2
Cc1cc(SCc2ccccc2Cl)nc(=O)[nH]1	-26	94*	1	7	1
O=[N+]([O-])c1cccc(CSc2ncnc3ccccc23)c1	10	99*	-1	-6	-2
c1ccc(OCc2nn3c(-c4ccco4)nnc3s2)cc1	-9	-5	0	16*	-10
COc1ccc(CSC2=NCCN2)cc1Cl	-11	100*	-3	1	-7
O=C(O)c1ccc(NC(=S)NC(=O)c2cccc(COc3ccccc3)c2)cc1	/	97*	1	14	8
Oc1ccc(C2=NNC(c3ccc(O)cc3)=NN2)cc1	-14	37	0	1	94*
CCOc1ccc(C(=O)Nc2ccc(-c3cc4ccccc4oc3=O)c(C)c2)cc1[N+](=O)[O-]	-13	0	1	1	-25
CN(C)c1ccc(/C=C(\NC(=O)c2ccccc2)C(=O)NCc2cccnc2)cc1	/	/	-2	6	8
COCCCNC(=S)Nc1ccc(N2CCCCC2)cc1	-4	98*	2	-2	26
